Changes are numbered by the printed parent chain.

Holding throughout (assay): protein-binding microarray (PBM); PBM: ~300 nM protein, 6 mM HEPES pH 7.8, 80 mM KCl, 0.5 mM EDTA, 0.5 mM EGTA, 6% glycerol, 35 ng/ul poly-dIdC, 1% milk, 1 h, room temperature; Ap Aiptasia and Nv Nematostella (sea anemones) / Co Capsaspora / Aq Amphimedon (sponge) / Dm Drosophila / Hu human; RHD is the Rel homology domain; high values mean tight binding
Common to all, as to conditions: dsDNA, one strand shown

One assay has as its target T1, GST-Ap-NF-kB RHD (Exaiptasia pallida (Aiptasia), UniProt A0A913YAJ5 2-422).
T1 sequence: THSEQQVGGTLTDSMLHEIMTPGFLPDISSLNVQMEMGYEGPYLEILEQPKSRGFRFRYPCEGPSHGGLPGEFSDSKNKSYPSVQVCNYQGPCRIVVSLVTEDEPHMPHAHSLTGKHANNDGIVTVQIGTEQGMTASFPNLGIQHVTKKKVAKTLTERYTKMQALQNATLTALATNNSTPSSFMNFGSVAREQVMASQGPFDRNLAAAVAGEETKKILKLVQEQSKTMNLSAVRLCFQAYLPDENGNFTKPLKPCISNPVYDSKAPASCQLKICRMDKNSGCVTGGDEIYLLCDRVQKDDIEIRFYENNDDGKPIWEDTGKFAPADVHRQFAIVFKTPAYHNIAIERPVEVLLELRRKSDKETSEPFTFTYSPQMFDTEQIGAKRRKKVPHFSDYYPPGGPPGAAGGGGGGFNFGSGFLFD

Assay [1] has as its target T2, GST-Nv-NF-kB (Cys allele) (Nematostella vectensis, UniProt E5G601 2-411).
T2 sequence: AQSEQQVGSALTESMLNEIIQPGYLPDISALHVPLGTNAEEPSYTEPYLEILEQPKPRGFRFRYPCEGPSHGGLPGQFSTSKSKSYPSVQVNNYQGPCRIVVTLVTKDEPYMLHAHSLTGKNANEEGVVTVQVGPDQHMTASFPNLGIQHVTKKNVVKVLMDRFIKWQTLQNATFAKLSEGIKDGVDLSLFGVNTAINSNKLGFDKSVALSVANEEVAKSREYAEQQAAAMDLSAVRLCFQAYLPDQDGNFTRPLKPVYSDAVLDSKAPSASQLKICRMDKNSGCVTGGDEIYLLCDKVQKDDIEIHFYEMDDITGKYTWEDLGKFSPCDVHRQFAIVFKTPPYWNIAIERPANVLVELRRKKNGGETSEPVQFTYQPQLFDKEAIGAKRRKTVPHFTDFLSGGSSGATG

Assay [2] addresses T3, GST-Nv-NF-kB (Ser allele) (Nematostella vectensis, UniProt A7UNT2 2-411).
T3 sequence: T2 sequence with Q21R, C66S, S207N, E215Q, V217A, E225K, A268E, D399E

The target in another assay is T4, GST-Co-NF-kB (Capsaspora owczarzaki, UniProt F1ARL5 200-546).
T4 sequence: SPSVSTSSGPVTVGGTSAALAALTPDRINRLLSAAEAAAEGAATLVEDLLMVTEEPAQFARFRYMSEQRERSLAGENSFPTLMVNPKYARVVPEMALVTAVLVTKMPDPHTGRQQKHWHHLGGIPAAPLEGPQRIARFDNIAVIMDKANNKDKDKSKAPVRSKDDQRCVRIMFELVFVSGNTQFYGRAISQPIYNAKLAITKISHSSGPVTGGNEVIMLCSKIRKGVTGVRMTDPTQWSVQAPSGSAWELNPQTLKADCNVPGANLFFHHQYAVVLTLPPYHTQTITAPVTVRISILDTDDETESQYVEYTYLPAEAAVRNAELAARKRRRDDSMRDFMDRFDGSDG

The next assay has as its target T5, GST-Dm-Relish (Drosophila melanogaster, UniProt Q94527 99-473).
T5 sequence: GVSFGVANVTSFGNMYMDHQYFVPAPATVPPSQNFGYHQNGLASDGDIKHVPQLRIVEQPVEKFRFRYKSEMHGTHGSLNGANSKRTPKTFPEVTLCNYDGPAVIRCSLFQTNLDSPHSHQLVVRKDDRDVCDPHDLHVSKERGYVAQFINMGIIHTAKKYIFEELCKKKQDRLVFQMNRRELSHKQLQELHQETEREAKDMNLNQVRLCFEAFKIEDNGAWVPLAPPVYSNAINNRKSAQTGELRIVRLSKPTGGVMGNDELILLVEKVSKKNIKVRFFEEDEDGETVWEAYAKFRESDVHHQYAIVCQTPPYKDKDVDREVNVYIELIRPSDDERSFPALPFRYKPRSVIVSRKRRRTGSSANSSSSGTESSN

Another assay deals with T6, GST-Aq-NF-kB (Amphimedon queenslandica, UniProt A9Y5G7 2-389).
T6 sequence: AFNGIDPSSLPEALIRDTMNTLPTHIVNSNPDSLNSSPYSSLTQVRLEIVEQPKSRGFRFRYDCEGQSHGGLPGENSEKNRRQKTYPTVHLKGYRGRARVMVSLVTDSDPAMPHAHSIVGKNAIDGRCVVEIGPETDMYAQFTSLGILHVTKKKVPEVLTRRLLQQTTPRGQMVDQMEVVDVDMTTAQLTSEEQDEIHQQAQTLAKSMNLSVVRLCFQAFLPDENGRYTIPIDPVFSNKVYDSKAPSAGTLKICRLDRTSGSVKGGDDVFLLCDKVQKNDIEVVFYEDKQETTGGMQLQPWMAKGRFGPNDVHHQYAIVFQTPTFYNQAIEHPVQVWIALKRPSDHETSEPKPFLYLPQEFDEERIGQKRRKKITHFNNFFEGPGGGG

A further assay has as its target GST-Hu-p50 (Homo sapiens, UniProt P19838 7-356).

Chain of GST-Hu-p50 (P19838 7-356): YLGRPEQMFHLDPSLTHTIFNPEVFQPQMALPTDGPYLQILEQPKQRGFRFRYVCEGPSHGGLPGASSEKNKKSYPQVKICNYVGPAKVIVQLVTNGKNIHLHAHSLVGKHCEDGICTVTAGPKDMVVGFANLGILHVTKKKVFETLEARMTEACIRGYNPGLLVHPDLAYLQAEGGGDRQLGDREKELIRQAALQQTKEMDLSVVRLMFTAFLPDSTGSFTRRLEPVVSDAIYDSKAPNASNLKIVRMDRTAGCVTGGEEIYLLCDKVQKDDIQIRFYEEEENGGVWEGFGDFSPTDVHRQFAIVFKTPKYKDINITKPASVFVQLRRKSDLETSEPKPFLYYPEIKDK

Take “CCGATTAACATCAAGGTTCCCCCTGATGTTAATCGGGTCTTGATTCGCTTGACGCTGCTG”: the binding signal stood at 8.03 z-score with GST-Ap-NF-kB RHD; 6.89 z-score in assay [1]; 7.86 z-score in assay [2]; 9.24 z-score in the assay with GST-Co-NF-kB; 5.67 z-score in the assay with GST-Dm-Relish; 5.62 z-score with GST-Aq-NF-kB. In addition, the binding signal with GST-Hu-p50 stood at 5.92 z-score.
Take “CCGATTAACATCAAGAAATTCCCTGATGTTAATCGGGTCTTGATTCGCTTGACGCTGCTG”: the binding signal was 5.84 z-score in the assay with GST-Ap-NF-kB RHD; 8.19 z-score in assay [1]; 8.01 z-score in assay [2]; 4.57 z-score with GST-Co-NF-kB; 5.32 z-score in the assay with GST-Dm-Relish; 6.81 z-score with GST-Aq-NF-kB. The binding signal with GST-Hu-p50 was 5.84 z-score.
Turning to “CCGATTAACATCAATAAATCCCCTGATGTTAATCGGGTCTTGATTCGCTTGACGCTGCTG”, the binding signal with GST-Ap-NF-kB RHD came to 7.78 z-score; in assay [1], 9.33 z-score; in assay [2], 11.6 z-score; with GST-Co-NF-kB it was 4.45 z-score; with GST-Dm-Relish it was 9.26 z-score; with GST-Aq-NF-kB it was 6.63 z-score. The binding signal with GST-Hu-p50 came to 7.71 z-score.
For the sequence “CCGATTAACATCAGAAAATCCCCTGATGTTAATCGGGTCTTGATTCGCTTGACGCTGCTG”, the binding signal came to 10.4 z-score in the assay with GST-Ap-NF-kB RHD; 12 z-score in assay [1]; 13.8 z-score in assay [2]; 4.89 z-score with GST-Co-NF-kB; 9.8 z-score with GST-Dm-Relish; 8.95 z-score in the assay with GST-Aq-NF-kB. The same sequence registered a binding signal in the assay with GST-Hu-p50 of 8.46 z-score.
“CCGATTAACATCACAGTTTCCCCTGATGTTAATCGGGTCTTGATTCGCTTGACGCTGCTG”: the binding signal came out at 6.64 z-score with GST-Ap-NF-kB RHD; 7.28 z-score in assay [1]; 10.3 z-score in assay [2]; 7.74 z-score in the assay with GST-Co-NF-kB; 3.35 z-score in the assay with GST-Dm-Relish; 4.9 z-score with GST-Aq-NF-kB. This sequence also yielded a binding signal with GST-Hu-p50 of 5.61 z-score.
Take “CCGATTAACATCAGGGGGAAAACTGATGTTAATCGGGTCTTGATTCGCTTGACGCTGCTG”: the binding signal with GST-Ap-NF-kB RHD is 8.4 z-score; in assay [1], 8.08 z-score; in assay [2] it was 9.8 z-score; with GST-Co-NF-kB, 11.7 z-score; in the assay with GST-Dm-Relish it was 7.59 z-score; in the assay with GST-Aq-NF-kB, 7.21 z-score. The binding signal with GST-Hu-p50 was 7.47 z-score.
On to “CCGATTAACATCAACTCTCCCCCTGATGTTAATCGGGTCTTGATTCGCTTGACGCTGCTG”, for which the binding signal was determined as 5.78 z-score with GST-Ap-NF-kB RHD; 4.61 z-score in assay [1]; 5.62 z-score in assay [2]; 7.94 z-score with GST-Co-NF-kB; 2.14 z-score with GST-Dm-Relish; 4.72 z-score in the assay with GST-Aq-NF-kB. The binding signal in the assay with GST-Hu-p50 is 4.41 z-score.
As to “CCGATTAACATCAGGGAGTTTTATGATGTTAATCGGGTCTTGATTCGCTTGACGCTGCTG”, the binding signal in the assay with GST-Ap-NF-kB RHD stood at 5.33 z-score; in assay [1], 7.35 z-score; in assay [2], 6.78 z-score; with GST-Co-NF-kB, 2.72 z-score; with GST-Dm-Relish it was 5.65 z-score; in the assay with GST-Aq-NF-kB it was 6.93 z-score. This sequence also displayed a binding signal with GST-Hu-p50 of 5.8 z-score.
“CCGATTAACATCAAGTTCCCCCATGATGTTAATCGGGTCTTGATTCGCTTGACGCTGCTG”: the binding signal was found to be 7.14 z-score with GST-Ap-NF-kB RHD; 6.4 z-score in assay [1]; 6.97 z-score in assay [2]; 10.1 z-score with GST-Co-NF-kB; 4.93 z-score with GST-Dm-Relish; 5.56 z-score with GST-Aq-NF-kB. The sequence also showed a binding signal in the assay with GST-Hu-p50 of 6.24 z-score.
For “CCGATTAACATCAGGGGATGTGCTGATGTTAATCGGGTCTTGATTCGCTTGACGCTGCTG”, the binding signal with GST-Ap-NF-kB RHD came to 3.15 z-score; in assay [1], 3.45 z-score; in assay [2] it was 5.32 z-score; in the assay with GST-Co-NF-kB it was 1.81 z-score; in the assay with GST-Dm-Relish, 1.41 z-score; in the assay with GST-Aq-NF-kB it was 2.79 z-score. The sequence further returned a binding signal with GST-Hu-p50 of 3.33 z-score.
For the sequence “CCGATTAACATCAAACACCCCCTTGATGTTAATCGGGTCTTGATTCGCTTGACGCTGCTG”, the binding signal turned out to be 4.95 z-score in the assay with GST-Ap-NF-kB RHD; 5.25 z-score in assay [1]; 5.61 z-score in assay [2]; 3.04 z-score in the assay with GST-Co-NF-kB; 5.63 z-score with GST-Dm-Relish; 6.03 z-score in the assay with GST-Aq-NF-kB. Besides, the binding signal with GST-Hu-p50 worked out at 5.5 z-score.
On to “CCGATTAACATCAAGGAAATCCCTGATGTTAATCGGGTCTTGATTCGCTTGACGCTGCTG”, for which the binding signal turned out to be 4.83 z-score with GST-Ap-NF-kB RHD; 4.91 z-score in assay [1]; 2.74 z-score in assay [2]; 1.77 z-score with GST-Co-NF-kB; 7.71 z-score in the assay with GST-Dm-Relish; 5.91 z-score with GST-Aq-NF-kB. The sequence also displayed a binding signal with GST-Hu-p50 of 3.79 z-score.
“CCGATTAACATCAGGAAGCCCCCTGATGTTAATCGGGTCTTGATTCGCTTGACGCTGCTG”: the binding signal in the assay with GST-Ap-NF-kB RHD is 6.62 z-score; in assay [1], 5.72 z-score; in assay [2] it was 3.93 z-score; with GST-Co-NF-kB, 1.49 z-score; with GST-Dm-Relish, 7.8 z-score; with GST-Aq-NF-kB it was 7.03 z-score. This sequence also had a binding signal with GST-Hu-p50 of 5.74 z-score.
Consider “CCGATTAACATCAAAAAATCCCCTGATGTTAATCGGGTCTTGATTCGCTTGACGCTGCTG”, for which the binding signal with GST-Ap-NF-kB RHD was determined as 11.7 z-score; in assay [1], 11.9 z-score; in assay [2], 13.6 z-score; in the assay with GST-Co-NF-kB, 6.83 z-score; with GST-Dm-Relish, 10.7 z-score; with GST-Aq-NF-kB it was 9.56 z-score. Further, the binding signal with GST-Hu-p50 worked out at 8.06 z-score.
In the case of “CCGATTAACATCAGGGGGGCGCATGATGTTAATCGGGTCTTGATTCGCTTGACGCTGCTG”, the binding signal with GST-Ap-NF-kB RHD came to 3.86 z-score; in assay [1], 3.14 z-score; in assay [2] it was 3.06 z-score; with GST-Co-NF-kB it was 3.25 z-score; with GST-Dm-Relish it was 4.09 z-score; in the assay with GST-Aq-NF-kB, 4.07 z-score. The binding signal with GST-Hu-p50 is 4.13 z-score.
Consider “CCGATTAACATCAATTTCCCAGGTGATGTTAATCGGGTCTTGATTCGCTTGACGCTGCTG”, for which the binding signal was determined as 2.16 z-score in the assay with GST-Ap-NF-kB RHD; 2.4 z-score in assay [1]; 3.53 z-score in assay [2]; 3.41 z-score with GST-Co-NF-kB; 1.61 z-score with GST-Dm-Relish; 2.15 z-score with GST-Aq-NF-kB. Further, in the assay with GST-Hu-p50, the binding signal worked out at 3.21 z-score.
As to “CCGATTAACATCAATTTCCCCCGTGATGTTAATCGGGTCTTGATTCGCTTGACGCTGCTG”, the binding signal was 7.85 z-score with GST-Ap-NF-kB RHD; 6.59 z-score in assay [1]; 8.85 z-score in assay [2]; 12.3 z-score in the assay with GST-Co-NF-kB; 5.65 z-score in the assay with GST-Dm-Relish; 6.15 z-score with GST-Aq-NF-kB. Moreover, the binding signal with GST-Hu-p50 came out at 6.52 z-score.

The values above are taken from publication PMC5700166.
